Screening results from PubChem BioAssay.
Only some compounds are listed: those with a hit (about 19% of all), similar ones and a draw of the others.
MCF10A rereplic: inducers of DNA re-replication in MCF 10A breast cells | MCF 10A DNA re-replication, Hoechst nuclear intensity, 48 h | Potency, µM (highest dose often 46.1 µM), for the others: at the top dose activity, positive = re-replication, most hits filed as activators | hit rate 2.9% among 350,000 | AID 624296; note: potency is the fitted concentration of half-maximal effect; % of control where 0% means no effect; nearly all actives have a fitted effect of over 50% in size
SW480 rerep: inducers of DNA re-replication in SW480 colon cancer cells; Potency, µM (top dose mostly 46.1 µM), for inactives: at the top dose re-replication activation, hits mostly activators; hit rate 1.8% among 340,000; SW480 DNA re-replication, Hoechst DNA content imaging, 48 h; note: potency is the fitted concentration of half-maximal effect; % of control where 0% means no effect; nearly all actives have a fitted effect of over 55% in size
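Cells (250 per well) received 23 nL compound or DMSO by pin tool and were kept 48 hr at 37 C, 5% CO2. Nuclei were then stained with Hoechst for 40 min and scanned for DNA content.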
TDP1 cell CPT: DT40-hTDP1 cell growth loss with CPT; Potency, µM (series often up to 46.2 µM), for inactives: at the top dose activity change, negative = growth inhibition, actives largely listed as inhibitors; hit rate 12% among 420,000; chicken DT40 Tdp1-/-;hTDP1 cells + 20 nM CPT, ATP luminescence, 48 h; note: potency is the fitted concentration of half-maximal effect; % is set by controls: 0 for no effect and ±100 for the full control effect; nearly all actives have a fitted effect of over 55% in size
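Chicken DT40 Tdp1-/- cells stably complemented with human TDP1 were seeded at 400 cells/well in medium containing 20 nM camptothecin, exposed to pin-transferred compounds, and grown at 37 °C for at least 48 hr. Viability was read as ATP luminescence.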
Chronic BCR inh: inhibitors of chronic active B-cell receptor signaling | AID 493014 | ABC-DLBCL IkBa-CBG/CBR reporter, luminescence ratio, 4 h | hit rate 0.05% among 340,000 | Potency, µM (doses to about 46.1 µM), without a hit: at the highest dose activity change, negative = inhibition, most hits filed as inhibitors; active = well fitted inhibition curve with a large enough effect in the signal ratio, with a control signal flat, not every such curve was filed as active; inconclusive = small, poorly fitted or top-dose-only effect, or effect the other way, or a change in a side signal; the % refers to the signal ratio;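 note: potency is the fitted concentration of half-maximal effect; plate controls were basal doxycycline-induced cells for no effect and cells given 10 µM MG132 for full effect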
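TMD8 human ABC-DLBCL cells with doxycycline-inducible IκBα–green luciferase fusion and unfused red luciferase, in 0.5% FBS medium; compounds up to 46 uM, 4 h at 37C. Green/red luminescence ratio, filter-overlap corrected, fitted to concentration-response curves.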
TDP1 cell noCPT: qHTS for Inhibitors of human tyrosyl-DNA phosphodiesterase 1 (TDP1): qHTS in cells in absence of CPT. hit rate 15% among 420,000. DT40 Tdp1-/- hTDP1 cells, no CPT, ATP luminescence, 48 h. Potency, µM (doses to about 46.2 µM), for the others: at the top dose activity change, negative = growth inhibition, most hits filed as inhibitors; note: potency is the fitted concentration of half-maximal effect; % is set by controls: 0 for no effect and ±100 for the full control effect; nearly all actives have a fitted effect of over 55% in size
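No-CPT arm: Tdp1-/-;hTDP1 DT40 cells (400/well) plus compounds, incubated ≥48 hr at 37 °C. Readout CellTiter-Glo luminescence.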
IL-1B inflam inh: blocks inflammasome-driven IL-1 beta release. hit rate 4.7% among 360,000. activity change, % at 57.5 µM. THP-1 LPS/ATP IL-1B secretion, AlphaLISA, 16 h; active compounds read low; in the data active = activity change below about -50%; inconclusive = mostly about -30% to -49%; note: % is set by controls: 0 for no effect and ±100 for the full control effect
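Secreted IL-1B measured by AlphaLISA bead assay after 16 h compound exposure of THP-1 cells; compounds (final up to 57.5 uM) added 1 h before LPS (250 ng/mL) and ATP (1.25 mM) stimulation; lower signal means less secretion.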
* = called active by the depositor; i = inactive; ? = inconclusive; nt = no result shown. Unless noted, calls come from the whole dose curve; as a rule, active = well fitted curve in the direction sought with a large enough effect; inconclusive = small, poorly fitted or top-dose-only effect, or another doubt; inactive = no such curve, though single readings can be large; an effect the other way counts as inactive or inconclusive.

SMILES | MCF10A rereplic | SW480 rerep | TDP1 cell CPT | Chronic BCR inh | TDP1 cell noCPT | IL-1B inflam inh
Cc1ccc(CNC(=O)CS(=O)(=O)Cc2nc(-c3ccccc3C)oc2C)cc1 | nt | nt | ? | nt | 16µM* | nt
O=C(CSc1nc2ccccc2c(=O)n1-c1ccccc1)N1CCCc2ccccc21 | 24% | 5% | -1% | -4% | ? | -17
NC(=O)COC(=O)c1c2c(nc3ccccc13)CCCCC2 | -14% | -24% | -5% | 0% | 0% | -11
CCCCOc1ccc(C(=O)NCC(=O)OCCCOC(=O)CNC(=O)c2ccc(OCCCC)cc2)cc1 | nt | nt | ? | nt | -26% | 14
COc1ccc(C(CCNC(C)c2ccccc2)C(C)C)cc1 (stereo unspecified) | -6% | -20% | ? | ? | 16µM* | nt
CC(C)Cc1nnc(NC(=O)C2CCCN(C(=O)c3ccc(Cl)cc3)C2)s1 (stereo unspecified) | nt | nt | ? | nt | ? | 15
Cc1ccc(C(=O)N/C(=C\c2ccc(-c3ccc(Br)cc3)o2)C(=O)NCCCN(C)C)cc1 | ? | 7.3µM* | 4.6µM* | ? | 3.3µM* | -77*
O=C(NN=C(c1ccccc1)c1ccccn1)c1ccccc1 | ? | 10µM* | 1µM* | ? | 0.92µM* | -99*
CC(=O)c1ccc(-n2ccc(=O)cc2)cc1 | -12% | -13% | 7% | 4% | 0% | 9
COc1ccc(C(=O)OCC(=O)N(Cc2ccccc2)Cc2ccccc2)c(O)c1 | nt | nt | ? | nt | 18µM* | 17
O=C(c1ccc(Cl)cc1)C1CCCN(Cc2cnn(-c3ccccc3)c2)C1 (stereo unspecified) | ? | -6% | ? | -5% | ? | -98*
CCn1c2ccccc2c2cc(/C=N/NC(=O)c3ccccc3)ccc21 | 24% | ? | 15µM* | ? | 16µM* | ?
O=C(Nc1ccc(F)c(F)c1)c1cnn2c1NC(=C1CC1)C=C2C(F)F | nt | nt | 16% | nt | -18% | nt
Cc1ccc(NC(=O)c2nc[nH]c2C(=O)Nc2ccccc2F)cc1 | nt | nt | ? | nt | ? | 0
CCOC(=O)C1=CN(Cc2cccc(F)c2)S(=O)(=O)NC1c1ccc(Br)cc1F (stereo unspecified) | ? | 51% | 21µM* | -1% | ? | -7
Cc1ccc(S(=O)(=O)N2CCCCC2)cc1NC(=O)COC(=O)c1cccc(O)c1 | nt | nt | -27% | nt | -12% | 29
Cc1ccc(Cl)cc1N1CCN(S(=O)(=O)c2cc3c(cc2C)NC(=O)CO3)CC1 | ? | -17% | ? | -6% | ? | -25
COc1ccc2c(c1)c1ncn(CCN3CCCC3)c(=O)c1n2C | 18% | -4% | -1% | 4% | 1% | -6
CCOC(=O)c1c(CN2CCOCC2)n(-c2ccccc2)c2cc(Br)c(OC)cc12 | 23µM* | ? | 16µM* | ? | 21µM* | 44
CNC[C@H](CC1CCCCC1)NC[C@H](CO)NCC1(c2ccccc2)CC1 | ? | ? | ? | ? | 21µM* | -27
CC(C)CCn1c(Sc2nc3ccccc3s2)nc2c1c(=O)[nH]c(=O)n2C | ? | -19% | ? | ? | 16µM* | -16
CCOC(=O)c1cc(-c2ccc(OC)cc2)n(CCC(=O)Nc2cccc(C)c2C)c1C | nt | nt | -29% | -9% | ? | nt
COc1ccc(C)cc1NC(=O)CSc1nnc(-c2ccc(Br)cc2)o1 | 13µM* | 20% | -15% | 3% | -19% | -29
Cc1cccc(Nc2nnc(-c3ccc(C)c(S(=O)(=O)NCC4CCCO4)c3)c3ccccc23)c1 (stereo unspecified) | nt | nt | 23µM* | nt | 6.5µM* | nt
CCCCC(CC)CNC(=O)CN1C(=O)CSc2ccc(S(=O)(=O)N3CCOCC3)cc21 (stereo unspecified) | nt | nt | 16µM* | -3% | 13µM* | nt
SMILES | MCF10A rereplic | SW480 rerep | TDP1 cell CPT | Chronic BCR inh | TDP1 cell noCPT | IL-1B inflam inh
CCCCCCCCN1C(=O)[C@H](CC(=O)NCc2ccc(C)o2)C[C@@]2(C(=O)OC)CC(C)(C)CC=C12 | nt | nt | 12µM* | nt | 8.2µM* | -71*
COc1cc(OC)cc(C(=O)N2CCN(C3CCC(C)CC3)CC2)c1 (stereo unspecified) | ? | ? | -17% | nt | -23% | 10
CC(=O)[C@]1(O)CCC2C3CC(C)C4=CC(=O)C=CC4(C)[C@@]3(F)C(O)C[C@]21C (stereo partly specified) | nt | nt | 4% | nt | -12% | nt
COc1cccc(CNC(=O)c2nnc(Cc3ccc(Cl)cc3)o2)c1 | nt | nt | -1% | nt | -3% | nt
COc1cccc(C(=O)CSc2nnc(-c3cc(OC)c(OC)c(OC)c3)o2)c1 | 1% | -7% | ? | -44% | 21µM* | -3
O=C(Cn1c(=O)oc2cc(S(=O)(=O)N3CCCC3)ccc21)N1CCCC1 | -5% | -8% | 6% | 5% | -3% | 10
Nc1ccc(C(=O)N/N=C\c2ccc(OC(=O)c3ccccc3Cl)cc2)cc1 | 16% | -4% | -17% | ? | -13% | -16
COCCCn1c(C)cc(C(=O)COC(=O)C23CC4CC(CC(O)(C4)C2)C3)c1C | 2% | -5% | 3% | 0% | ? | 3
O=C(NCc1ccccc1)c1ccc2c(c1)sc1nc(-c3ccc(F)cc3)cn12 | nt | nt | -12% | nt | -17% | nt
Cc1c(NS(=O)(=O)c2ccc3c(c2)OCCO3)cccc1-c1nc2cccnc2s1 | 1% | 0% | ? | -23% | 12µM* | -6
Cc1cc(C)c2cc(C#N)c(SCC(=O)NCc3ccco3)nc2c1 | ? | ? | 18µM* | 13% | 18µM* | 1
COc1ccc(C2(O)CCN(Cc3nnnn3Cc3ccc(C)cc3)CC2)cc1 | 21µM* | ? | -25% | -16% | -15% | -7
O=C(CN1C(=O)NC2(CCCCC2)C1=O)NCC(=O)Nc1ccc(F)c(F)c1 | 2% | 20% | -19% | -3% | -7% | 12
O=C(NC(=S)Nc1cccc(Cl)c1N1CCCCC1)c1ccc2c(c1)OCCO2 | 4.6µM* | ? | 3.3µM* | -2% | ? | -6
COCCn1c(C)c(C)c2c(NCCc3ccccc3)ncnc21 | 11% | 15% | 23µM* | 0% | 16µM* | 4
